In PubChem BioAssay (NCATS):
Values joined by “and” are separate entries in the source; they are usually repeats but may differ in a detail not shown here. Equal values may be shown once. Inconclusive results are not listed. The source holds several records for some structures; these can differ, active in one and inactive in another. Active and inactive are the calls of the source. Calls come from the whole dose curve; as a rule, active = well fitted curve in the direction sought with a large enough effect; inconclusive = small, poorly fitted or top-dose-only effect, or another doubt; inactive = no such curve, though single readings can be large; an effect the other way counts as inactive or inconclusive.

How the values were obtained:
[1] = Viability qHTS for spleen associated tyrosine kinase inhibitor (SYKi) naive MV4-11 cells (AID 1963823); note: nearly all actives have a fitted effect of over 40% in size
In short: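 Luminescence from CellTiter-Glo, developed 10 min at room temperature, gave viability of MV4-11 cells never exposed to SYK inhibitor. Cells (500/well) had been incubated with compounds for 72 hr under standard culture conditions.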

[2] = Viability qHTS for spleen associated tyrosine kinase inhibitor (SYKi) drug resistant MV4-11 cells (AID 1963824); note: nearly all actives have a fitted effect of over 35% in size
In short: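 SYK-inhibitor-resistant MV4-11 AML cells were seeded at 500 per well onto compound and cultured 72 hours (37 °C, 5% CO2). CellTiter-Glo was then added, and after 10 min at room temperature, luminescence gave viability.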

[3] = Quantitative highthroughput screen to assess conditional lethalithy of P12 Ichikawa cells grown in Human Plasma-Like Medium with dialyzed fetal bovine serum (HPLM+ds) (AID 1963879); details: Potency: viability; note: nearly all actives have a fitted effect of over 35% in size; for Viability: series mostly up to about 46 µM
In short: (§1)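 Each medium arm—HPLM with 10% dialyzed FBS, or RPMI1640 with 5 mM glucose and 10% untreated or dialyzed FBS—was screened against an 11-point, 3-fold compound titration for 48 h at 37 °C, with CellTiter-Glo luminescence as endpoint.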

[4] = Quantitative highthroughput screen to assess conditional lethalithy of P12 Ichikawa cells grown in RPMI1640 with untreated serum (RPMI+s) (AID 1963881); details: Potency: viability; note: nearly all actives have a fitted effect of over 35% in size;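 for Viability: series mostly up to about 46 µM; 100% = DMSO wells and 0% = empty wells without cells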
In short: as §1

[5] = Quantitative highthroughput screen to assess conditional lethalithy of SEM cells grown in Human Plasma-Like Medium with dialyzed fetal bovine serum (HPLM+ds) (AID 1963882); note: nearly all actives have a fitted effect of over 35% in size; for Viability: series mostly up to about 46 µM
In short: as §1

[6] = Quantitative highthroughput screen to assess conditional lethalithy of SEM cells grown in RPMI1640 with unreated serum (RPMI+s) (AID 1963883); note: nearly all actives have a fitted effect of over 35% in size;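 for Viability: 100% = DMSO wells and 0% = empty wells without cells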
In short: as §1

[7] = Quantitative highthroughput screen to assess conditional lethalithy of NOMO1 cells grown in Human Plasma-Like Medium with dialyzed fetal bovine serum (HPLM+ds) (AID 1963878); note: nearly all actives have a fitted effect of over 35% in size;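 for Viability: 100% = DMSO wells and 0% = empty wells on each plate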
In short: as §1

[8] = Cellular viability qHTS for adrenocortical cancer (ACC) cell line SW-13 (AID 1963989); details: SW-13 ACC cells viability, CellTiter-Glo, 48 h; activity (max response): stronger effect = lower value; note: nearly all actives have a fitted effect of over 65% in size;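 for activity (max response): cells grown in serum-free medium with ITS supplement; % is set by controls: 0 for no effect and ±100 for the full control effect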
In short: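 Here, serum-free SW-13 cultures were dosed up to 46 uM. Following 48 h, ATP-dependent luminescence (CellTiter-Glo) reported viable cells, and logistic modeling produced IC50 values.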

[9] = Cellular viability qHTS for adrenocortical cancer (ACC) cell line NCI-H295R (AID 1963990); note: nearly all actives have a fitted effect of over 60% in size
In short: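 Viability of NCI-H295R after 48 h of treatment (final up to 46 uM) measured through cellular ATP luminescence.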

[10] = Quantitative highthroughput screen to assess conditional lethalithy of SEM cells grown in RPMI1640 with dialyzed fetal bovine serum (RPMI+ds) (AID 1963884); note: nearly all actives have a fitted effect of over 35% in size;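 for Viability: series mostly up to about 46 µM; 100% = DMSO control wells and 0% = empty wells without cells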
In short: as §1

[11] = Quantitative highthroughput screen to assess conditional lethalithy of P12 Ichikawa cells grown in RPMI1640 with dialyzed fetal bovine serum (RPMI+ds) (AID 1963880); details: Potency: P12-Ichikawa viability; note: nearly all actives have a fitted effect of over 35% in size;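 for Viability: 100% = DMSO wells and 0% = empty wells on each plate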
In short: as §1
Potency is the fitted concentration of half-maximal effect.

SMILES | Potency [1] | Potency [2] | Potency [3] | Potency [4] | Potency [5] | Potency [6] | Potency [7] | activity (max response) [8] | Potency [9] | Potency [10] | Potency [8] | Potency [11]
O=C(O)C1(Cc2cccc(Nc3nccs3)n2)CCC(Oc2cccc(Cl)c2F)CC1 (stereo not drawn) | 517 nM (active) | 461 nM (active) and 468 nM (active) | 2350 nM (active) | 2640 nM (active) | 2960 nM (active) | 3320 nM (active) |  |  |  |  |  | 
CCC(=O)O[C@]1(C(=O)SCF)[C@H](C)C[C@H]2[C@@H]3C[C@H](F)C4=CC(=O)C=C[C@]4(C)[C@@]3(F)[C@@H](O)C[C@@]21C | 3.3 nM (active) and 8.3 nM (active) | 1180 nM (active) |  |  |  |  | inactive | 0.482% (inactive) and -2.88% (inactive) | inactive |  |  | 
O=c1c(O)c(-c2ccc(O)c(O)c2)oc2cc(O)ccc12 | 13200 nM (active) | 5.8 µM (active) and 9.34 µM (active) |  |  |  |  | inactive | 0.454% (inactive) | inactive | 23500 nM (active) |  | 
CCc1cc(-c2n[nH]c(C)c2-c2ccc3c(c2)OCCO3)c(O)cc1O | 2350 nM (active) | 4170 nM (active) |  |  |  |  | 11800 nM (active) |  | 15800 nM (active) |  | 14100 nM (active) | 
COc1ccc(C=Cc2cc(OC)c(OC)c(OC)c2)cc1NC(=O)[C@H](N)CO | 33.2 nM (active) | 41.7 nM (active) | 29.6 nM (active) | 16.6 nM (active) | 26.4 nM (active) | 20.9 nM (active) |  |  | 199 nM (active) | 29.6 nM (active) | 126 nM (active) | 46.9 nM (active)
CN1CCN(c2c(F)cc3c(=O)c(C(=O)O)cn4c3c2OCN4C)CC1 | inactive | inactive | inactive | inactive |  |  |  |  | inactive |  |  | 
Cc1ccc(NC(=O)c2ccc(CN3CCN(C)CC3)cc2)cc1Nc1nc(-c2cccnc2)cs1 | 11.6 µM (active) and 14.8 µM (active) | 13 µM (active) and 13.2 µM (active) |  |  |  |  | 372 nM (active) |  | 22400 nM (active) |  | 25100 nM (active) | 
OCCN1CCN(CCCN2c3ccccc3Sc3ccc(C(F)(F)F)cc32)CC1 | 16.8 µM (active) and 5.25 µM (active) | 26.6 µM (active) and 5.25 µM (active) | 7430 nM (active) | 11800 nM (active) |  |  |  | 8.75% (inactive) | inactive |  |  | 14800 nM (active)
Cc1cc(Nc2cc(N3CCN(C)CC3)nc(Sc3ccc(NC(=O)C4CC4)cc3)n2)n[nH]1 | 46.1 nM (active) | 29.1 nM (active) | 332 nM (active) | 296 nM (active) | 418 nM (active) | 372 nM (active) |  |  | 15800 nM (active) | 332 nM (active) |  | 
C[C@H](NC(=O)C(=O)Nc1ccccc1C(C)(C)C)C(=O)N[C@@H](CC(=O)O)C(=O)COc1c(F)c(F)cc(F)c1F | 2350 nM (active) | 1860 nM (active) | 20900 nM (active) | 14800 nM (active) | 5260 nM (active) | 5900 nM (active) |  |  |  | 5260 nM (active) |  | 14800 nM (active)
C[C@@H](Oc1cc(-n2cnc3ccc(CN4CCN(C)CC4)cc32)sc1C(N)=O)c1ccccc1C(F)(F)F | 20.9 nM (active) | 10.5 nM (active) | 29.6 nM (active) | 33.2 nM (active) |  | 33.2 nM (active) |  |  |  |  | 50.1 nM (active) | 33.2 nM (active)
CCn1c(=O)c2c(nc(C=Cc3ccc(OC)c(OC)c3)n2C)n(CC)c1=O | inactive | inactive | inactive | inactive | inactive | inactive |  | 1.29% (inactive) |  | inactive |  | inactive
Cc1cc(C(=O)NOCCO)c(Nc2ccc(I)cc2F)n(C)c1=O | 52.5 nM (active) | 41.1 nM (active) | inactive |  | 66.2 nM (active) | inactive |  |  | inactive | 7.4 nM (active) |  | inactive
CCCc1nc2c(C)cc(-c3nc4ccccc4n3C)cc2n1Cc1ccc(-c2ccccc2C(=O)O)cc1 | 750 nM (active) and inactive | inactive | inactive |  | inactive | inactive |  | 3.79% (inactive) and 0.0088% (inactive) | inactive | inactive |  | inactive
Cc1cc(C(C)(C)C)c(O)c(C)c1CC1=NCCN1 | inactive | inactive | 8330 nM (active) | 10500 nM (active) |  |  |  | -5.66% (inactive) and -4.23% (inactive) | inactive |  |  | 
Clc1cccc(-c2nnnn2Cc2cccnc2)c1Cl | inactive | inactive | 7430 nM (active) | 1320 nM (active) |  |  |  |  |  |  |  | 
